{
  "source": "paper PMC7862700",
  "about": "“An all-to-all approach to the identification of sequence-specific readers for epigenetic DNA modifications on cytosine”",
  "assay_in_all_cases": "DAPPL (digital affinity profiling via proximity ligation, sequencing); 10 mM Tris-HCl pH 7.5, 50 mM NaCl, 1 mM DTT, 4% glycerol, room temperature, 30 min; GST-TFs on glutathione beads, 16-mer random dsDNA library, 0.1% formaldehyde crosslink after washing; high values mean tight binding",
  "settings_in_all_cases": "protein: recombinant; tags: N-terminal GST; dsDNA, one strand shown",
  "key": {"[1]": {"biological_target": "T1, FLI1 (Homo sapiens, UniProt Q01543 1-452)", "T1 sequence": "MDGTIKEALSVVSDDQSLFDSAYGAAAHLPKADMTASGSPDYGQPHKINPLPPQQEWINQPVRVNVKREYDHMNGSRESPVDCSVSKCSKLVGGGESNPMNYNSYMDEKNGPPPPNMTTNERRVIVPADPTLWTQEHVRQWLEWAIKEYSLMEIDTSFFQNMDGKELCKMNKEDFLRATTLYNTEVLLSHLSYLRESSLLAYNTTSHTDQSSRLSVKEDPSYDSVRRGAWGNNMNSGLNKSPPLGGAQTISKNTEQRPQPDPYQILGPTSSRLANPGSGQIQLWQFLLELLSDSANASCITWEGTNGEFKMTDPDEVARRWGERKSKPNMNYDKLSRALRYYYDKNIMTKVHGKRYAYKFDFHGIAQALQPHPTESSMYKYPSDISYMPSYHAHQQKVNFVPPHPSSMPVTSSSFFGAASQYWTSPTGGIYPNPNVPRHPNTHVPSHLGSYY", "method_in_brief": "(§1)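 Sequencing on an Illumina NextSeq500 followed washing, crosslinking with 0.1% formaldehyde, proximity ligation (BsaI/T4 ligase, 1 h, 37 °C) and PCR amplification of pools that had been incubated for 30 min at room temperature with 200 nmole of a random double-stranded 16-mer DNA library in Tris/NaCl/DTT/glycerol buffer. Each pool held DNA-barcoded human transcription factors, expressed in yeast as GST fusions and captured on glutathione beads, plus a tag-only sample. Binding signal is a hexamer's read frequency for a factor divided by its frequency in the tag-only sample.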"}, "[2]": {"biological_target": "T2, ELK1 (Homo sapiens, UniProt P19419 1-428)", "T2 sequence": "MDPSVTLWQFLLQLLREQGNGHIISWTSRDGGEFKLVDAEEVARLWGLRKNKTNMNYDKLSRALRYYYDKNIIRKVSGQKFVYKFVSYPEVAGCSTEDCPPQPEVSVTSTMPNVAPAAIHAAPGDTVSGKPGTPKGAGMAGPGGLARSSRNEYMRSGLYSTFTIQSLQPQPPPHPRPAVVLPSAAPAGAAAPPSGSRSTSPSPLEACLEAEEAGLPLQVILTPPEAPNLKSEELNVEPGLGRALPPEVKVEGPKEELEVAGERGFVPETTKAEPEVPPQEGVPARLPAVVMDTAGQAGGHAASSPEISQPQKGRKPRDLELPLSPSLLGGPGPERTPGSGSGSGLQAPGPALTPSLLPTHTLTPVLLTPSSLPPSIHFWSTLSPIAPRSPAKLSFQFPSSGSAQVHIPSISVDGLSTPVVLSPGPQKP", "method_in_brief": "as §1"}, "[3]": {"biological_target": "T3, GABPA (Homo sapiens, UniProt Q06546 1-454)", "T3 sequence": "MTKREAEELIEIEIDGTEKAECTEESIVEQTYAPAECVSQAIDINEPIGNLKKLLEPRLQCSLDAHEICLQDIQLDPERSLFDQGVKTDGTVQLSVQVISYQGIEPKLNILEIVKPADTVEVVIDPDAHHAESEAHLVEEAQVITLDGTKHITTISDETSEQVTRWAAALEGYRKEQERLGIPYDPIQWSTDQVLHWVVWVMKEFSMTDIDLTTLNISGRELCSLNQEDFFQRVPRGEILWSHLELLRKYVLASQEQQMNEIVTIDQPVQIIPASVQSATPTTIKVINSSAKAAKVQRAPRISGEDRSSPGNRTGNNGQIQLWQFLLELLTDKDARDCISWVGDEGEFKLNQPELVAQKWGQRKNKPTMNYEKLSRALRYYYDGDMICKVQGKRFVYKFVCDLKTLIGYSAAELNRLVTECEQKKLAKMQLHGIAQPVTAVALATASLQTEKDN", "method_in_brief": "as §1"}, "[4]": {"biological_target": "T4, ERG (Homo sapiens, UniProt P11308 1-479)", "T4 sequence": "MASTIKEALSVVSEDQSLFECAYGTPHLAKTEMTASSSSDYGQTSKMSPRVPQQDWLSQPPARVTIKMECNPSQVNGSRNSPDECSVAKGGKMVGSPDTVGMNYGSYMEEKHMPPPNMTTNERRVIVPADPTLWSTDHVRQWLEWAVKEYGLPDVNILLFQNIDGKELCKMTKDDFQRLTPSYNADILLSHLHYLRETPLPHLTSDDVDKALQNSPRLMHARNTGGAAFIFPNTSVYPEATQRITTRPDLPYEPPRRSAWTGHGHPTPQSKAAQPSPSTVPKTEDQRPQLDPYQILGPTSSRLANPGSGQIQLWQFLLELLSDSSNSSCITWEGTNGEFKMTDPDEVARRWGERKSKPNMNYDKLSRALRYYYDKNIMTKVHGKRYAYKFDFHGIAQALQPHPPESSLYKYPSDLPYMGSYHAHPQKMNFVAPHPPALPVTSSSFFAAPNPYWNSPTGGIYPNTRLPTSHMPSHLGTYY", "method_in_brief": "as §1"}, "[5]": {"biological_target": "ELF1 (Homo sapiens, UniProt P32519 1-619)", "sequence (P32519 whole entry)": "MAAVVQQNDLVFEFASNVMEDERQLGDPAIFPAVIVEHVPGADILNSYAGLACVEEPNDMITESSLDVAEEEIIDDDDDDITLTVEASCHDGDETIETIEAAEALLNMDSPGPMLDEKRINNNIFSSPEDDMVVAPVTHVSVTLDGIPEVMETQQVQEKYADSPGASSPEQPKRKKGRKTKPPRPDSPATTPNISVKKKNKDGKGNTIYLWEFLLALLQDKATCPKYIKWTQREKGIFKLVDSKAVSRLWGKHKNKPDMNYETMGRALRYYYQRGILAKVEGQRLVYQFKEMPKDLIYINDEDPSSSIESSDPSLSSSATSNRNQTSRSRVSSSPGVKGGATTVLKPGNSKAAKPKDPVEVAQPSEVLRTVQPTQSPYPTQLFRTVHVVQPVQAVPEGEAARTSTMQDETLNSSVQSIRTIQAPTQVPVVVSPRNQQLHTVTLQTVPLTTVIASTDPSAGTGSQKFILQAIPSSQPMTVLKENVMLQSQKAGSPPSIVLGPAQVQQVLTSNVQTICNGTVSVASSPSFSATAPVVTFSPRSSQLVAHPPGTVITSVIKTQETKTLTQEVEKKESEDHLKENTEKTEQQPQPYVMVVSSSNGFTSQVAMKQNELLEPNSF", "method_in_brief": "as §1"}, "[6]": {"biological_target": "T5, EHF (Homo sapiens, UniProt Q9NZC4 1-300)", "T5 sequence": "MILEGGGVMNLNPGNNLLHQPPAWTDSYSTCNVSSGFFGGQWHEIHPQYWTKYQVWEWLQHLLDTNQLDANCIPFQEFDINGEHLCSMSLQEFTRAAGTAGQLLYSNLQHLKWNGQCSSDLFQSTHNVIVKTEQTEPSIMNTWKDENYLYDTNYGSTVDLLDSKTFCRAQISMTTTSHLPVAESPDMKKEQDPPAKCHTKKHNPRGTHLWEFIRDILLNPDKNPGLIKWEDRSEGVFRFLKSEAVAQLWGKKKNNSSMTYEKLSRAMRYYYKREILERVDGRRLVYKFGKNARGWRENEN", "method_in_brief": "as §1"}, "[7]": {"biological_target": "SPI1 (Homo sapiens, UniProt P17947 1-270)", "method_in_brief": "as §1"}, "[8]": {"biological_target": "SPIB (Homo sapiens, UniProt Q01892 1-262)", "sequence (Q01892 whole entry)": "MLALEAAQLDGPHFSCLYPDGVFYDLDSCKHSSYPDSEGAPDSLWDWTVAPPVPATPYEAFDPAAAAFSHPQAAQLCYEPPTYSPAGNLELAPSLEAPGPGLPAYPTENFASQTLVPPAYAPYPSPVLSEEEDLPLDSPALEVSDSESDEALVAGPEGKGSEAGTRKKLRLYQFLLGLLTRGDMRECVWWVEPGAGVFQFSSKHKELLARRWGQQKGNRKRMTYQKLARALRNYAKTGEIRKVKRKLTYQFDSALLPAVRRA", "method_in_brief": "as §1"}, "[9]": {"biological_target": "T6, ELK3 (Homo sapiens, UniProt P41970 1-407)", "T6 sequence": "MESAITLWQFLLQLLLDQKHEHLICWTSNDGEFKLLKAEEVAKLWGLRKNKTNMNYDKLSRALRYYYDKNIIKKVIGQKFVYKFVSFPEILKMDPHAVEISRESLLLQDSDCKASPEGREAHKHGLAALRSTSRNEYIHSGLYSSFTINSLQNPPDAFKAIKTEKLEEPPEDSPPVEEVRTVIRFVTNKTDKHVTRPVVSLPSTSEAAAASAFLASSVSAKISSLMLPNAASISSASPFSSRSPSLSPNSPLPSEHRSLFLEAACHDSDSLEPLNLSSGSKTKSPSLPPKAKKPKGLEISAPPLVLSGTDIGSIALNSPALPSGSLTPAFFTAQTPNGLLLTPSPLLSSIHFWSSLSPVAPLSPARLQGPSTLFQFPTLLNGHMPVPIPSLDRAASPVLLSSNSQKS", "method_in_brief": "as §1"}},
  "data": [
    {"sequence": "ATTGCG", "values": [
      {"measurement": "binding signal", "setting": "[1]", "value": "1.33 fold enrichment (6-mer frequency, TF over GST control)"},
      {"measurement": "binding signal", "setting": "[2]", "value": "1.06 fold enrichment (6-mer frequency, TF over GST control)"},
      {"measurement": "binding signal", "setting": "[3]", "value": "1.3 fold enrichment (6-mer frequency, TF over GST control)"},
      {"measurement": "binding signal", "setting": "[4]", "value": "1.16 fold enrichment (6-mer frequency, TF over GST control)"},
      {"measurement": "binding signal", "setting": "[5]", "value": "1.27 fold enrichment (6-mer frequency, TF over GST control)"},
      {"measurement": "binding signal", "setting": "[6]", "value": "1.28 fold enrichment (6-mer frequency, TF over GST control)"},
      {"measurement": "binding signal", "setting": "[7]", "value": "1.44 fold enrichment (6-mer frequency, TF over GST control)"},
      {"measurement": "binding signal", "setting": "[8]", "value": "1.1 fold enrichment (6-mer frequency, TF over GST control)"},
      {"measurement": "binding signal", "setting": "[9]", "value": "1.27 fold enrichment (6-mer frequency, TF over GST control)"}
    ]}
  ]
}
